Source: PubChem (The Scripps Research Institute Molecular Screening Center)
SRC1 TRFRET art: TR-FRET artefact, counter-screen to PPARgamma/SRC-1 agonist assay; TR-FRET detection artefact counter-screen, emission ratio; hits give high values; TR-FRET ratio at 8 µM; 0.34% of 99,000 active; AID 1051; in the data active means TR-FRET ratio above about 2300
SRC3 TRFRET art: counter-screen for PPARgamma SRC-3 recruitment agonists: TR-FRET artefact | PPARgamma/SRC-3 format; hits give high values | TR-FRET ratio at 8 µM | 0.39% of 99,000 active | AID 1048; in the data active means TR-FRET ratio above about 2000
PPARg SRC-1 ag: agonists of human PPARgamma SRC-1 coactivator recruitment. P37231. PPARgamma-SRC-1 coactivator recruitment biochemical assay. activation, % at 8 µM. 0.41% of 200,000 active; in the data active means activation above about 19%;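 further: 0% = DMSO and 100% = reference agonist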
SRC2 TRFRET art: counter-screen for PPARgamma SRC-2 recruitment agonists: TR-FRET artefact | hits give high values | TR-FRET ratio at 8 µM | 0.4% of 200,000 active | AID 1049; in the data active means TR-FRET ratio above about 2000
PPARg SRC-3 ag: PPARgamma-driven SRC-3 recruitment agonism; P37231; biochemical PPARgamma/SRC-3 coactivator recruitment assay; activation, % at 8 µM; 0.26% of 200,000 active; AID 731; in the data active means activation above about 23%;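 further: 0% = DMSO and 100% = reference agonist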
PPARg SRC-2 ag: promotes SRC-2 coactivator recruitment by human PPARgamma | P37231 | PPARgamma LBD-SRC-2 recruitment, biochemical | activation, % at 8 µM | 0.34% of 200,000 active | AID 1032;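 further: 0% = vehicle and 100% = reference agonist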
PPARg SRC2 ag: human PPARgamma SRC-2 recruitment agonism, confirmation; shares compounds with PPARg SRC-3 ag; biochemical SRC-2 recruitment by PPARgamma; activation, % at 8 µM; 52% of 790 active; AID 1297;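 further: 0% = vehicle alone and 100% = reference agonist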
PPARg SRC1 conf: human PPARgamma SRC-1 recruitment agonism, confirmation; shares compounds with PPARg SRC-3 ag; PPARgamma–SRC-1 coactivator recruitment biochemical assay; activation, % at 8 µM; 43% of 790 active; AID 1300; in the data active means activation above about 20%;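 further: 0% = vehicle wells and 100% = reference agonist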
PPARg SRC3 conf: confirmation of agonists of SRC-3 recruitment by human PPARgamma | shares compounds with PPARg SRC-3 ag | biochemical PPARgamma-SRC-3 coactivator recruitment, agonist mode | activation, % at 8 µM | 29% of 790 active | AID 1301; in the data active means activation above about 24%;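 further: 0% = vehicle wells and 100% = reference agonist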
Numbers without * were called inactive; · = no result given. An excerpt weighted towards active compounds, which were near 0.9% of everything screened. Unless noted, no stated cut-off is given here; in the data, active means activation above about 22%; inactive means the rest.

SMILES | SRC1 TRFRET art | SRC3 TRFRET art | PPARg SRC-1 ag | SRC2 TRFRET art | PPARg SRC-3 ag | PPARg SRC-2 ag | PPARg SRC2 ag | PPARg SRC1 conf | PPARg SRC3 conf
CCCCCCC1CCC(C(=O)N2CCOCC2)CC1 (configuration not stated) | 1978 | 1817 | -4.2 | 1582 | 1.4 | 1.1 | · | · | ·
O=C(Cc1ccccc1)NCC(=O)OCC(=O)c1ccc(OC(=O)c2ccccc2)cc1 | · | · | 7.1 | 1567 | -0.3 | -2.6 | · | · | ·
O=C1N=c2ccccc2=C1c1sc(=S)n(NC(=O)c2cccc(O)c2)c1O | 2026 | 2060* | 21.8* | 1790 | 14.3 | 11.5 | 35.1* | 26.6* | 22.4
[O-][N+]1=c2ccc(Nc3ccccc3)cc2=NC12CCCCC2 | · | · | 23.7* | 1710 | 27.6* | 16.0 | 21.9* | 13.5 | 10.2
COc1ccc(CNC(=O)CSc2cc(=O)n(C)c3ccccc23)cc1 | 2843* | 2050* | 39.8* | 2425* | 24.2* | 25.5* | 37.3* | 24.4* | 24.1*
Cc1ccc(NC(=O)/C(=C/c2cccc([N+](=O)[O-])c2)NC(=O)C2CCCCC2)c(C)c1 | · | · | -4.7 | 1516 | 4.9 | -0.6 | · | · | ·
Cc1cc2ccccc2n1CCNC(=O)c1ccc(S(=O)(=O)N2CCCCC2)cc1 | · | · | 24.4* | 3753* | 43.8* | 26.0* | 93.0* | 80.0* | 70.0*
CCOc1cccc(C2C(C(=O)c3ccc(C)o3)=C(O)C(=O)N2Cc2ccncc2)c1 (configuration not stated) | · | · | 12.8 | 1504 | 5.1 | 6.8 | · | · | ·
Cc1c(Cl)cccc1NC(=S)NCC(c1cccnc1)N(C)C (configuration not stated) | 1608 | 1381 | 3.3 | 1635 | -0.9 | -2.3 | · | · | ·
NC(=S)NN=C1c2cc(S(=O)(=O)N3CCOCC3)ccc2-c2ccc(S(=O)(=O)N3CCOCC3)cc21 | 2316* | 1632 | -1.6 | 1605 | 3.8 | 6.2 | · | · | ·
Cc1ccc(Cl)cc1NC(=O)Cn1cc2c(n1)CCCC2 | · | · | 5.5 | 1557 | 2.2 | -0.8 | · | · | ·
CCn1c(=O)cc(SCC(=O)N2CCN(c3ccccn3)CC2)c2ccccc21 | 3018* | 2355* | 39.1* | 2505* | 20.7 | 34.9* | 49.6* | 33.7* | 33.6*
Cc1cccc(Cn2cc(SCC(=O)Nc3nccs3)c3ccccc32)c1 | · | · | 2.5 | 1694 | 4.6 | 4.8 | · | · | ·
C#CCn1c(=NC(=O)c2sc3ccccc3c2Cl)sc2cc(S(N)(=O)=O)ccc21 | 2366* | 2062* | 13.4 | 2057* | 15.8 | 32.9* | 32.9* | 21.5* | 14.9
CCOCCCn1c(SCC(=O)NCc2ccc3c(c2)OCO3)nc2ccccc2c1=O | 1990 | 1553 | 9.7 | 1620 | 4.6 | -0.8 | · | · | ·
COc1ccc(-n2c(O)c(C=Nc3ccccc3)c3ccccc3c2=O)cc1 | 1953 | 1574 | 0.8 | 1565 | -0.9 | 2.3 | · | · | ·
COC(=O)C1CSC(C(=O)OC)N1C(=O)CN1CCN(c2ccccc2)CC1 (configuration not stated) | 1616 | 1566 | 4.6 | 1527 | 1.6 | 8.0 | · | · | ·
CCN(CC)CCN1C(=O)C(O)=C(C(=O)c2cc3ccccc3o2)C1c1cccnc1 (configuration not stated) | · | · | 33.0* | 2274* | 52.2* | 39.5* | 11.3 | 7.7 | 8.2
Cc1ccc(/C=[N+](\[O-])c2ccc(N(C)C)cc2)c2nsnc12 | 2222 | 1884 | 26.6* | 1862 | 11.5 | 9.5 | 16.5 | 12.1 | 8.2
C=CCn1c(-c2cccc(Cl)c2)n[nH]c1=S | · | · | 24.9* | 2008* | 27.8* | 19.9 | 19.8 | 13.9 | 12.6
CCOc1ccc(CNc2ccc(N3CCCC3)cc2)cc1 | · | · | 11.5 | 1770 | 22.4 | 29.4* | 11.4 | 5.4 | 5.6
Cc1cc(=O)[nH]c(N/N=C/c2sccc2C)n1 | 1872 | 1636 | 7.0 | 1625 | 3.1 | 9.1 | · | · | ·
CC1CCc2c(sc(N)c2C(=O)OC(C)C)C1 (configuration not stated) | · | · | 6.8 | 1415 | -3.2 | 3.5 | · | · | ·
COc1ccc(C(c2nnnn2Cc2cccs2)N2CCN(c3ccc(F)cc3)CC2)cc1OC (configuration not stated) | · | · | -2.5 | 1616 | 1.6 | -10.3 | · | · | ·
Cc1csc(NC(=O)C(NC(=O)c2ccccc2F)C(C)C)n1 (configuration not stated) | 1592 | 1560 | 1.0 | 1847 | 3.7 | 4.0 | · | · | ·
SMILES | SRC1 TRFRET art | SRC3 TRFRET art | PPARg SRC-1 ag | SRC2 TRFRET art | PPARg SRC-3 ag | PPARg SRC-2 ag | PPARg SRC2 ag | PPARg SRC1 conf | PPARg SRC3 conf
Cc1ccc(S(=O)(=O)N2CCCCC2)cc1NC(=O)CSc1ncnc2ccccc12 | 1882 | 1694 | 1.6 | 1581 | 4.2 | -2.4 | · | · | ·
CSc1nc(SCC(=O)NCc2ccco2)c2c3c(sc2n1)COC(C)(C)C3 | 2101 | 1689 | 5.5 | 1380 | -2.4 | 4.4 | · | · | ·
CC(OC(=O)CNC(=O)c1ccccc1F)C(=O)Nc1nc(-c2ccccc2)cs1 (configuration not stated) | 1680 | 1371 | -5.8 | 1399 | 1.9 | 5.1 | · | · | ·
COC(=O)/C(C#N)=C1/C=Cc2ccccc2N1 | 1622 | 1545 | 5.6 | 1570 | 4.5 | 8.4 | · | · | ·
Cn1nc(-c2ccccc2)c(C(=O)Nc2ccc(Cl)cc2)c1Cl | · | · | 5.3 | 1469 | 6.8 | -1.9 | · | · | ·
CCOc1ccc(S(=O)(=O)Nc2ccccc2C(=O)NCc2ccco2)cc1 | · | · | 8.8 | 1630 | 10.3 | 5.0 | · | · | ·
COc1cccc(C2C3=C(Nc4[nH]n(-c5ccccc5)c(=O)c42)c2ccccc2C3=O)c1 (configuration not stated) | 1698 | 1497 | 21.8* | 1497 | 33.4* | 15.2 | 54.5* | 54.4* | 56.0*
C=CCSC1=Nc2cc(OC)c(OC)cc2C2=NC(=O)CN12 | 1868 | 1730 | 20.9* | 1797 | 10.1 | 15.0 | 29.3* | 18.5 | 17.9
Cc1ccc(N2CSC3=C(C#N)C(c4cccs4)CC(=O)N3C2)cc1 (configuration not stated) | · | · | 13.4 | 2106* | 19.3 | 28.8* | 3.9 | -0.2 | 2.3
CCCCSc1nc(C)nc2c1c(=O)n(C)c(=O)n2C | · | · | 1.7 | 1678 | -1.1 | 10.2 | · | · | ·
Cc1nn(Cc2ccc([N+](=O)[O-])cc2)c(=O)n1-c1c(F)cccc1F | · | · | -6.7 | 1493 | 1.9 | -4.7 | · | · | ·
CC(C)Cn1[nH]c2c3c(ccc2c1=O)C(=O)c1ccccc1C3=O | · | · | 15.3 | 1610 | 26.0* | 20.0 | 5.0 | 4.2 | 4.7
C#CCn1cc(/C=N/Nc2nc3ccccc3[nH]2)c2ccccc21 | 2389* | 1807 | 14.8 | 1820 | 12.8 | 29.9* | 7.1 | 11.0 | 7.6
Cn1c(=O)cc(SCC(=O)N2CCN(Cc3ccc4c(c3)OCO4)CC2)c2ccccc21 | · | · | 49.5* | 2161* | 72.0* | 33.0* | 25.0* | 12.3 | 18.0
Cc1ccccc1N1C(=O)CC(Sc2nnc(-c3ccccc3)o2)C1=O (configuration not stated) | · | · | 42.4* | 1855 | 56.6* | 43.0* | 48.2* | 36.0* | 31.5*
Cc1ccc2[nH]c(C)cc(=S)c2c1 | 2798* | 2534* | 25.9* | 2363* | 22.2 | 38.1* | 3.9 | 6.8 | 5.0
